The results in this text go back to PubChem BioAssay (EPA / NIEHS).

SMILES strings stand for the structures. Calls of active or inactive are those of the source. Rule for the calls: active = hit-call score of the fitted dose curve at least 0.9, where 1 is the maximum; inactive = score below 0.9.

Settings in all cases: mRNA level, 48 h; actives raise or lower the signal
Read-out in assay [1]: Cyclin D2 (CCND2), CCND2 (gene 894)
Put plainly: LTEA_HepaRG_CCND2: Life Technologies and Expression Analysis (LTEA) Assay for Cyclin D2 (CCND2) using HepaRG (AID 2283449).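 Note: CCND2 transcript measured by TaqMan qRT-PCR and normalised to three housekeeping genes.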 The gist of the method:
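Chemicals in 0.5% DMSO, eight half-log concentrations from 100 uM top, were applied in duplicate for 48 h to human HepaRG cells in serum-free induction medium. CCND2 mRNA by TaqMan qRT-PCR, normalised to ACTB/GAPDH/POLR2A; bidirectional fit versus DMSO.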

Read-out in assay [2]: Cyclin Dependent Kinase Inhibitor 1A (CDKN1A), CDKN1A (gene 1026)
As to the kind of experiment: LTEA_HepaRG_CDKN1A: Life Technologies and Expression Analysis (LTEA) Assay for Cyclin Dependent Kinase Inhibitor 1A (CDKN1A) using HepaRG (AID 2283450). The gist of the method: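 Gain or loss of CDKN1A transcript is scored by bidirectional fitting against 0.5% DMSO vehicle. Human HepaRG cultures receive chemicals for 48 h across an 8-point series peaking at 100 uM; expression comes from qRT-PCR.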

Read-out in assay [3]: catalase (CAT), CAT (gene 847)
Put plainly: LTEA_HepaRG_CAT: Life Technologies and Expression Analysis (LTEA) Assay for catalase (CAT) using HepaRG (AID 2283452). The gist of the method: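 HepaRG cells in serum-free induction medium, 0.5% DMSO vehicle, exposed 48 h in duplicate over 8 half-log concentrations from 100 uM. CAT mRNA measured by qRT-PCR, normalized to ACTB, GAPDH, POLR2A; bidirectional fit versus DMSO.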

Read-out in assay [4]: flavin-containing dimethylaniline monooxygenases 3 (FMO3), FMO3 (gene 2328)
Put plainly: LTEA_HepaRG_FMO3: Life Technologies and Expression Analysis (LTEA) Assay for flavin-containing dimethylaniline monooxygenases 3 (FMO3) using HepaRG (AID 2283453). The gist of the method: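 Differentiated HepaRG cells in serum-free induction medium, exposed 48 h in duplicate to 8 half-log concentrations up to 100 uM in 0.5% DMSO. FMO3 mRNA by qRT-PCR, normalized to ACTB, GAPDH, POLR2A; bidirectional fit vs DMSO.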

Read-out in assay [5]: Cytochrome P450 (CYP1A1), CYP1A1 (gene 1543)
Put plainly: LTEA_HepaRG_CYP1A1: Life Technologies and Expression Analysis (LTEA) Assay for Cytochrome P450 (CYP1A1) using HepaRG (AID 2283454). The gist of the method: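 Using HepaRG cultures with 0.5% DMSO as vehicle, eight-concentration exposures (max 100 uM) lasted 48 h. Transcript levels were measured by TaqMan qRT-PCR and normalized to ACTB, GAPDH and POLR2A.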

Read-out in assay [6]: CFLAR gene, CFLAR (gene 8837)
As to the kind of experiment: LTEA_HepaRG_CFLAR: Life Technologies and Expression Analysis (LTEA) Assay for CFLAR gene using HepaRG (AID 2283455). The gist of the method: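 Differentiated HepaRG cells in serum-free induction medium were exposed 48 h in duplicate to eight half-log concentrations up to 100 uM in 0.5% DMSO; mRNA measured by TaqMan qRT-PCR, normalized to ACTB, GAPDH, POLR2A; bidirectional fitting versus DMSO.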

Read-out in assay [7]: Forkhead box O1 (FOXO1), FOXO1 (gene 2308)
As to the kind of experiment: LTEA_HepaRG_FOXO1: Life Technologies and Expression Analysis (LTEA) Assay for Forkhead box O1 (FOXO1) using HepaRG (AID 2283456). The gist of the method:
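Differentiated HepaRG cells, in serum-free induction medium with 0.5% DMSO, exposed 48 h in duplicate to 8-point half-log series from 100 uM. FOXO1 mRNA measured by TaqMan qRT-PCR, normalized to ACTB, GAPDH, POLR2A; bidirectional fit versus DMSO.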

Read-out in assay [8]: growth arrest and DNA damage 45 (GADD45A), GADD45A (gene 1647)
As to the kind of experiment: LTEA_HepaRG_GADD45A: Life Technologies and Expression Analysis (LTEA) Assay for growth arrest and DNA damage 45 (GADD45A) using HepaRG (AID 2283458). The gist of the method: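 Cells plated and cultured 48 h, switched to serum-free induction medium, then dosed for 48 h (100 uM top, half-log dilutions, 0.5% DMSO). RNA was isolated and transcript measured by Fluidigm qRT-PCR.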

Read-out in assay [9]: Forkhead box O3 (FOXO3), FOXO3 (gene 2309)
Put plainly: LTEA_HepaRG_FOXO3: Life Technologies and Expression Analysis (LTEA) Assay for Forkhead box O3 (FOXO3) using HepaRG (AID 2283459). The gist of the method: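 Differentiated human HepaRG cells, 48 h post-plating, exposed in duplicate for 48 h in serum-free induction medium; 8-point half-log series from 100 uM in 0.5% DMSO. FOXO3 mRNA by TaqMan qRT-PCR, normalized to ACTB/GAPDH/POLR2A; bidirectional fit versus DMSO.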

Read-out in assay [10]: ABC Transporter (ABCB1), ABCB1 (gene 5243)
Put plainly: LTEA_HepaRG_ABCB1: Life Technologies and Expression Analysis (LTEA) Assay for ABC Transporter (ABCB1) using HepaRG (AID 2283460). The gist of the method:
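HepaRG cells exposed in duplicate for 48 h in serum-free induction medium to eight half-log concentrations up to 100 uM in 0.5% DMSO. ABCB1 mRNA quantified by qRT-PCR, normalised to ACTB, GAPDH and POLR2A; fitted bidirectionally versus DMSO.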

Read-out in assay [11]: growth arrest and DNA damage 45 (GADD45B), GADD45B (gene 4616)
Put plainly: LTEA_HepaRG_GADD45B: Life Technologies and Expression Analysis (LTEA) Assay for growth arrest and DNA damage 45 (GADD45B) using HepaRG (AID 2283461). The gist of the method:
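Human HepaRG monolayers receive chemicals for 48 h at eight half-log concentrations, highest 100 uM, in 0.5% DMSO. Expression is measured by TaqMan qRT-PCR and normalized to ACTB, GAPDH and POLR2A.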

Read-out in assay [12]: ABC Transporter (ABCB11), ABCB11 (gene 8647)
As to the kind of experiment: LTEA_HepaRG_ABCB11: Life Technologies and Expression Analysis (LTEA) Assay for ABC Transporter (ABCB11) using HepaRG (AID 2283463). The gist of the method:
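Differentiated human HepaRG cells in serum-free induction medium, dosed in duplicate for 48 h. Eight-point half-log series from 100 uM in 0.5% DMSO; ABCB11 mRNA by qRT-PCR, normalized to ACTB, GAPDH, POLR2A, fitted bidirectionally versus DMSO.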

Read-out in assay [13]: ABC Transporter (ABCC2), ABCC2 (gene 1244)
Put plainly: LTEA_HepaRG_ABCC2: Life Technologies and Expression Analysis (LTEA) Assay for ABC Transporter (ABCC2) using HepaRG (AID 2283464). The gist of the method: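 After plating and 48 h culture, HepaRG medium is replaced with serum-free induction medium and chemicals are added (8 concentrations, max 100 uM, 0.5% DMSO) for 48 h. Total RNA then undergoes qRT-PCR for ABCC2 with housekeeping normalization.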

Read-out in assay [14]: Broad substrate specificity ATP-binding cassette transporter ABCG2 (Homo sapiens) (UniProt Q9UNQ0)
As to the kind of experiment: LTEA_HepaRG_ABCG2: Life Technologies and Expression Analysis (LTEA) Assay for ABC Transporter (ABCG2) using HepaRG (AID 2283465). The gist of the method:
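Differentiated HepaRG cells were exposed for 48 h in serum-free induction medium to 8 half-log concentrations, top 100 uM, in 0.5% DMSO. ABCG2 mRNA was measured by qRT-PCR, normalized to ACTB, GAPDH and POLR2A, with bidirectional fitting versus DMSO.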

Read-out in assay [15]: ATP-citrate lyase (ACLY), ACLY (gene 47)
Put plainly: LTEA_HepaRG_ACLY: Life Technologies and Expression Analysis (LTEA) Assay for ATP-citrate lyase (ACLY) using HepaRG (AID 2283466). The gist of the method: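 Differentiated HepaRG cells exposed 48 h in serum-free induction medium to eight half-log concentrations up to 100 uM in 0.5% DMSO, duplicates. Transcript measured by Fluidigm TaqMan qRT-PCR, normalized to ACTB, GAPDH, POLR2A; bidirectional fit versus DMSO.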

Read-out in assay [16]: Peroxisomal acyl-coenzyme A oxidase 1 (ACOX1) gene, ACOX1 (gene 51)
Put plainly: LTEA_HepaRG_ACOX1: Life Technologies and Expression Analysis (LTEA) Assay for Peroxisomal acyl-coenzyme A oxidase 1 (ACOX1) gene using HepaRG (AID 2283467). The gist of the method:
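HepaRG cells, plated 48 h then switched to serum-free induction medium, were exposed in duplicate for 48 h to 8-point half-log concentrations up to 100 uM in 0.5% DMSO. ACOX1 mRNA was measured by qRT-PCR, normalized to ACTB/GAPDH/POLR2A, and fitted bidirectionally versus DMSO.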

Read-out in assay [17]: Alkaline Phosphatase, Placental (ALPP) gene, ALPP (gene 250)
Put plainly: LTEA_HepaRG_ALPP: Life Technologies and Expression Analysis (LTEA) Assay for Alkaline Phosphatase, Placental (ALPP) gene using HepaRG (AID 2283468). The gist of the method: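 Using human liver HepaRG cells, chemicals are tested in duplicate over 48 h at half-log concentrations topping at 100 uM; phenobarbital 1 mM serves as induction control. ALPP mRNA change by qRT-PCR, bidirectional fit against vehicle.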

Read-out in assay [18]: ABC Transporter (ABCC3), ABCC3 (gene 8714)
As to the kind of experiment: LTEA_HepaRG_ABCC3: Life Technologies and Expression Analysis (LTEA) Assay for ABC Transporter (ABCC3) using HepaRG (AID 2283462). The gist of the method: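 Transcriptional change of ABCC3 in HepaRG after 48 h treatment, determined by qRT-PCR normalized to endogenous controls. Concentrations spanned eight half-log steps to 100 uM in 0.5% DMSO.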

Broad substrate specificity ATP-binding cassette transporter ABCG2 (Homo sapiens), sequence (Q9UNQ0 whole entry, looked up): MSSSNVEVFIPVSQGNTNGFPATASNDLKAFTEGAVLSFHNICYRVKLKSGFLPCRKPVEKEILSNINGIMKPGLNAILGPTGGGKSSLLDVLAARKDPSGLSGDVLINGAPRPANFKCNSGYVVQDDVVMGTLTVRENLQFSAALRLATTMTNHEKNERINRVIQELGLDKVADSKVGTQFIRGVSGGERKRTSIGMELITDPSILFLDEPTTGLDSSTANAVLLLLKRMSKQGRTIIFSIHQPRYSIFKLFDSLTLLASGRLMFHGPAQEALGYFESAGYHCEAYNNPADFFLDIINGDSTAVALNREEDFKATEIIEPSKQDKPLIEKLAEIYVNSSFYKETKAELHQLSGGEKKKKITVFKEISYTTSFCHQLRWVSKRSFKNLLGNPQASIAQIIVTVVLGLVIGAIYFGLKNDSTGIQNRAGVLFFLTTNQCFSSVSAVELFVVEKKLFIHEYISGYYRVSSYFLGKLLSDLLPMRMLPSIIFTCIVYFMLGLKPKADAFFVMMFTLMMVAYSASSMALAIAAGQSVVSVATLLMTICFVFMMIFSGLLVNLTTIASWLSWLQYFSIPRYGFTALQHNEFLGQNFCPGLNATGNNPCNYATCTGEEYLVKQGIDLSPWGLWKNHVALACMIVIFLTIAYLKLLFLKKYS

What is called AC50 is the midpoint of the concentration-response curve, whichever way the signal moves. As to `NC(=O)N(O)[C@@H]1C=C[C@H](Oc2cccc(Oc3ccc(F)cc3)c2)C1`, the call in assay [1], in assay [9], in assay [10] and in [11] was inactive. In addition, the AC50 was 33 µM (active) in assay [2]; 50 µM (active) in assay [3]; 42.7 µM (active) in assay [4]; 27.3 µM (active) in [5]; 67.3 µM (active) in assay [6]; 82.1 µM (active) in assay [7]. Besides, the AC50 is 64 µM (active) in [8]; 68 µM (active) in [12]; 82.5 µM (active) in assay [13]; 34.9 µM (active) in assay [14]; 22.7 µM (active) in [15]; 65.1 µM (active) in assay [16]. In addition, the concentration at half-maximal activity (AC50) in assay [17] is 3.76 µM (active).
Consider `CC(=O)NC1(c2cccc(F)c2)CCN(CC[C@@]2(c3ccc(Cl)c(Cl)c3)CN(c3ccccc3)C(=O)CO2)CC1`, for which the compound was called inactive in assay [1], in assay [2], in assay [3], in [7], in assay [8] and in assay [9]. The call in assay [11], in [14] and in assay [16] was inactive. For the same compound, the AC50 in assay [4] is 13.1 µM (active); in assay [5] it was 20 µM (active); in [6], 56.1 µM (active); in [10], 68.7 µM (active); in assay [12], 20.8 µM (active); in assay [13], 71.9 µM (active). Also, the AC50 in [17] is 19.6 µM (active).
On to `OCCC(F)(F)C(F)(F)C(F)(F)C(F)(F)C(F)(F)C(F)(F)F`, for which the call in assay [1], in assay [2], in assay [3], in assay [4], in assay [6] and in assay [7] was inactive. For the same compound, the outcome in assay [8], in [9], in assay [10], in [11], in assay [12] and in assay [13] was inactive. The compound was classed as inactive in [14], in [15], in assay [16] and in assay [17]. For the same compound, the AC50 in assay [5] was 84.4 µM (active).
Consider `Oc1cc2ccccc2c2ccccc12`, for which the compound was called inactive in assay [2], in assay [3], in assay [4], in [6], in assay [7] and in assay [8]. The compound was classed as inactive in assay [9], in [10], in assay [11], in assay [18], in assay [13] and in [14]. Also, the compound was called inactive in assay [15], in [16] and in [17]. The AC50 in assay [5] is 30.7 µM (active); in assay [12], 38.9 µM (active).
